# Inconclusive results are not listed. A call without a number means that no potency is given here. A structure can be active in one record and inactive in another. Calls of active or inactive are those of the source. Unless noted, the call rests on the fitted dose curve; in most records, active means well fitted curve in the direction sought with a large enough effect; inconclusive means small, poorly fitted or top-dose-only effect, or another doubt; inactive means no such curve, though single readings can be large; an effect the other way counts as inactive or inconclusive.
# Tests used:
# [1] = qHTS for Inhibitors of Plasmodium falciparum (GB4) proliferation (AID 504315); further: nearly all actives have a fitted effect of over 50% in size
# Outline: (§1)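 Erythrocytes infected with P. falciparum line (0.3% parasitemia, 2.5% hematocrit final) incubated with compounds 72 h at 37 °C, 5% CO2; SYBR Green lysis buffer added, fluorescence read next day. Normalized to 0.29 uM artemisinin and DMSO.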
# [2] = qHTS for Inhibitors of Plasmodium falciparum (CP250) proliferation (AID 504320)
# Outline: as §1
# [3] = molecular target: Atrial natriuretic peptide receptor 1 (Homo sapiens) (UniProt P16066); experiment: Natriuretic polypeptide receptor (hNpr1) antagonism - Pilot CMLD screen (AID 1347052; calls by dose curve;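 further: HEK293 cells with hNpr1 stimulated by hNppA peptide at 0.1 nM; cGMP level read as GloSensor luciferase luminescence after agonist stimulation; series mostly up to about 9.2 µM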)
# [4] = qHTS for Inhibitors of Plasmodium falciparum (7G8) proliferation (AID 504316); further: nearly all actives have a fitted effect of over 65% in size; further: potency means the concentration at half of the fitted maximal effect; on activity change, negative = inhibition: series mostly up to about 6.7 µM
# Outline: as §1
# [5] = qHTS for Inhibitors of Plasmodium falciparum (HB3) proliferation (AID 504318); further: nearly all actives have a fitted effect of over 60% in size; further: potency means the concentration at half of the fitted maximal effect
# Outline: as §1
# [6] = molecular target: Cytochrome P450 2C9 (Homo sapiens) (UniProt P11712); experiment: qHTS Assay for Inhibitors and Substrates of Cytochrome P450 2C9 (AID 883); further: nearly all actives have a fitted effect of over 60% in size
# Outline: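 A luminogenic readout tracked human CYP2C9 (10nM) converting deoxyluciferin (100uM, at KM) in 25mM KPO4 during 60 min at 37C with regenerated NADPH. Values normalized to 57uM sulphaphenazole as complete inhibition.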
# [7] = molecular target: Cytochrome P450 3A4 (Homo sapiens) (UniProt P08684); experiment: qHTS Assay for Inhibitors and Substrates of Cytochrome P450 3A4 (AID 884); further: series mostly up to about 57 µM; nearly all actives have a fitted effect of over 50% in size
# Outline: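 20 nM human CYP3A4 with 25 uM Luciferin-PPXE (at KM) in 200 mM KPO4, preincubated 10 min with compound; NADPH regeneration started a 60 min RT reaction. Luciferin detected by luminescence, normalized to 57 uM ketoconazole as full inhibition.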
# [8] = molecular target: Cytochrome P450 2D6 (Homo sapiens) (UniProt P10635); experiment: qHTS Assay for Inhibitors and Substrates of Cytochrome P450 2D6 (AID 891);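 further: luciferin methyl ether substrate demethylated by CYP2D6 with NADPH regeneration; nearly all actives have a fitted effect of over 60% in size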
# Outline: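 Human CYP2D6 (5 nM) with 30 uM Luciferin-ME EGE (at Km) in 100 mM KPO4, compound preincubated 10 min, then NADPH regeneration system for 60 min at room temperature. Luciferin read by luminescence; normalized to 1.43 uM quinidine.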
# [9] = molecular target: Cytochrome P450 2C19 (Homo sapiens) (UniProt P33261); experiment: qHTS Assay for Inhibitors and Substrates of Cytochrome P450 2C19 (AID 899); further: nearly all actives have a fitted effect of over 60% in size
# Outline: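 NADPH-dependent conversion of Luciferin-H EGE (10uM, at KM) by 5nM enzyme in 50mM KPO4, 60 min at 37C following 10 min compound preincubation. Stopped with luciferin detection buffer; luminescence read after 20 min.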
# Sequence of Atrial natriuretic peptide receptor 1 (Homo sapiens) (P16066 whole entry, looked up): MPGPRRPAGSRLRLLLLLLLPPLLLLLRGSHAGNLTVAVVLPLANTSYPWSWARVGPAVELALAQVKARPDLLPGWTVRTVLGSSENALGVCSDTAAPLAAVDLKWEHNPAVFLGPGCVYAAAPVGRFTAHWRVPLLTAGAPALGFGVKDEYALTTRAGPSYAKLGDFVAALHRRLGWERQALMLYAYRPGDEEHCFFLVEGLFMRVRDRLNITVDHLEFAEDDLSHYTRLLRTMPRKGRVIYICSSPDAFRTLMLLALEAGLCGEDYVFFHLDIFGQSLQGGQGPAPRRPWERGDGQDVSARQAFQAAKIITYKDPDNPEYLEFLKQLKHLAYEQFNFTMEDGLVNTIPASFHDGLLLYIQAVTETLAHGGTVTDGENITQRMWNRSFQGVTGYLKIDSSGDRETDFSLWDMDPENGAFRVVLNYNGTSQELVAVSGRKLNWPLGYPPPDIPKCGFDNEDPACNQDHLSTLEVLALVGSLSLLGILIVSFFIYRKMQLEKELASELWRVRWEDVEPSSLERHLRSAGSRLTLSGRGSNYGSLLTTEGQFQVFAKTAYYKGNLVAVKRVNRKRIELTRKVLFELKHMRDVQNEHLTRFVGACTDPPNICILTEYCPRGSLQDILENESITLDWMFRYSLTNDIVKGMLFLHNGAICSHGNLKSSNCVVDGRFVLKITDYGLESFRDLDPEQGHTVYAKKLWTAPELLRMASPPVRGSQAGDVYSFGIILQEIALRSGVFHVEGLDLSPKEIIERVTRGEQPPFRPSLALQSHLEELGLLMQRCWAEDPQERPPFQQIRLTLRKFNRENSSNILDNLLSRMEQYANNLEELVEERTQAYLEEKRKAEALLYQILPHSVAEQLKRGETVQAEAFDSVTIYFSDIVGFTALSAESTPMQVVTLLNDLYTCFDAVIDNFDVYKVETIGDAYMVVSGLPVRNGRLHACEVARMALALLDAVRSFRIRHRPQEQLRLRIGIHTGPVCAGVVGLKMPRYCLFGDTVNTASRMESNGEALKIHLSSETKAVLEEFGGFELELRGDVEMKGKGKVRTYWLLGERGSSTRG
# Sequence of Cytochrome P450 3A4 (Homo sapiens) (P08684 whole entry, looked up): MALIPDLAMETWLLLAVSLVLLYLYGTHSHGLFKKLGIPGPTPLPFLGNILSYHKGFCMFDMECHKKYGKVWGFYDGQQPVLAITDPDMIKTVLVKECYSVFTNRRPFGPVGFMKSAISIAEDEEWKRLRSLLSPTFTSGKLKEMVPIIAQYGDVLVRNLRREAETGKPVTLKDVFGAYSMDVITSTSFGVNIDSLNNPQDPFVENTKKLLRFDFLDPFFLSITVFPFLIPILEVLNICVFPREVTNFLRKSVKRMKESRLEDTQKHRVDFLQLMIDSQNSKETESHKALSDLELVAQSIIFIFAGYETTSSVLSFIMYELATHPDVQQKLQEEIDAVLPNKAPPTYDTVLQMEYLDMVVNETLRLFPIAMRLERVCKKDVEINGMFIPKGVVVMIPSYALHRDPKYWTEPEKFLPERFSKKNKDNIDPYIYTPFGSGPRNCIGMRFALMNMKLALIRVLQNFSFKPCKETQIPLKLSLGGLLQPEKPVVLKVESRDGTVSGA
# Sequence of Cytochrome P450 2D6 (Homo sapiens) (P10635 whole entry, looked up): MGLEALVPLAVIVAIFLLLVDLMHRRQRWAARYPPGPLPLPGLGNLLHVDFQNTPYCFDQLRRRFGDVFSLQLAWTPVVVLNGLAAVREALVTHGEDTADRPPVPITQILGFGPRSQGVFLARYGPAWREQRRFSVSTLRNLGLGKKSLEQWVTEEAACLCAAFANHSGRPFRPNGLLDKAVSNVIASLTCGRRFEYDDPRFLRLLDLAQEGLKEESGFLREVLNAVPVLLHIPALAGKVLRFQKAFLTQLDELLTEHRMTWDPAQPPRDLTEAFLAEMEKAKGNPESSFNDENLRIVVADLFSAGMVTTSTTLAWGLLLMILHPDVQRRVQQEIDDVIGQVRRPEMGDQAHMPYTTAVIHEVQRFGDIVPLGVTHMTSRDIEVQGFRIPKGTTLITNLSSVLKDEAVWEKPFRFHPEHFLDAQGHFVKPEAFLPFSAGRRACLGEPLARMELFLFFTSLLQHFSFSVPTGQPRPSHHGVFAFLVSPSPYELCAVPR
# Sequence of Cytochrome P450 2C9 (Homo sapiens) (P11712 whole entry, looked up): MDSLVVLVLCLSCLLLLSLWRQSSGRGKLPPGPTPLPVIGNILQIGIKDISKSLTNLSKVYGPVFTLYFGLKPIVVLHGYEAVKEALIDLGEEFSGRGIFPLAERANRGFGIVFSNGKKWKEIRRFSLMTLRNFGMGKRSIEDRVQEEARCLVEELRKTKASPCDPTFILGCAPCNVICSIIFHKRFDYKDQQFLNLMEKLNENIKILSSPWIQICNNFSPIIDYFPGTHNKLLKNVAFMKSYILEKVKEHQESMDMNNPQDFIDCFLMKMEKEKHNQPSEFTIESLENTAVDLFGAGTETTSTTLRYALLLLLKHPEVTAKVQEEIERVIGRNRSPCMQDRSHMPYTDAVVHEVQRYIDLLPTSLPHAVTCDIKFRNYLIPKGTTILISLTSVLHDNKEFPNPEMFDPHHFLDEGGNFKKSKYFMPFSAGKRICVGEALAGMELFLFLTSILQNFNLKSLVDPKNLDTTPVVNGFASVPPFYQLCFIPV
# Sequence of Cytochrome P450 2C19 (Homo sapiens) (P33261 whole entry, looked up): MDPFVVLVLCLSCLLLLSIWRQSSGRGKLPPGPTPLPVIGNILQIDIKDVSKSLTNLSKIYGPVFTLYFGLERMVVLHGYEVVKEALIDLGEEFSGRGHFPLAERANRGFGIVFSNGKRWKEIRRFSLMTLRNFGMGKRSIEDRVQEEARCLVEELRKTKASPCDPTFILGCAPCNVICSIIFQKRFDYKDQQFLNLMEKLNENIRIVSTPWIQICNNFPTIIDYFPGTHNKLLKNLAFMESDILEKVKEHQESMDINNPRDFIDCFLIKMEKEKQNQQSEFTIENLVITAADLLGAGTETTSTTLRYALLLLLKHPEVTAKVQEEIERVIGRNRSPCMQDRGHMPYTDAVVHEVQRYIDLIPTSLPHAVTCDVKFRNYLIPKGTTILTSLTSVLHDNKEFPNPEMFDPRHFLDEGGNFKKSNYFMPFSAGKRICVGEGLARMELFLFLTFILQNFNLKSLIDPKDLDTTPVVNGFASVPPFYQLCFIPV
smiles,measurement,setting,value
COc1cc2c(c(OC)c1OC)[C@@]1(c3ccccc3)CCCC[C@H]1[C@@H]2NC(=O)C(F)(F)F,Potency,[1],inactive
same,Potency,[2],inactive
same,Potency,[3],inactive
COC(=O)C1=C(C(=O)OC)[C@@H]2N(C)c3ccc(OC)cc3[C@@]23C[C@@H](C(=O)OC)N(C(=O)N2CCNC2=O)C3=N1,Potency,[1],inactive
same,Potency,[2],inactive
same,Potency,[3],inactive
COc1ccc(O[C@H]2C=C[C@@H](c3ccccc3)O[C@H]2COC(=O)CCC(C)=NO[C@H](C)CN2CCCc3nc(C)c(C)cc32)cc1,Potency,[4],1900 nM (active)
same,Potency,[3],inactive
CCN1C(=NCc2ccc(OC)cc2)NC(c2ccccc2)C(C(=O)OC)=C1C (stereo unspecified),Potency,[4],inactive
same,Potency,[5],inactive
same,Potency,[2],inactive
same,Potency,[3],inactive
COc1ccccc1C=CC1=CC2(C)CC1(C)C(c1ccccc1OC)CC2=O (stereo unspecified),Potency,[4],1690 nM (active)
same,Potency,[5],1.69 µM (active)
same,Potency,[3],inactive
C[C@H]1[C@@H](C(=O)N2CCCC2)CC(=NOCc2ccccc2)C(=NOCc2ccccc2)C[C@H]1c1ccccc1,Potency,[4],478 nM (active)
same,Potency,[5],1.69 µM (active)
same,Potency,[2],inactive
same,Potency,[3],inactive
CC1(C)CC(=O)C2=C(C1)O[C@@]1(CCCCN3C(=O)c4ccccc4C3=O)Cc3c(ccc4ccccc34)[C@H]2O1,Potency,[4],1510 nM (active)
same,Potency,[3],inactive
CCCNC(=O)N1C2=NC(C(=O)OC)=C(C(=O)OC)[C@@H]3N(C)c4ccc(OC)cc4[C@]23C[C@H]1C(=O)OC,Potency,[4],1690 nM (active)
same,Potency,[5],2.94 µM (active)
same,Potency,[3],inactive
COC(=O)c1ccc(CN2C(=O)[C@@]3(CC(C)=CC[C@@H](C)O3)c3ccccc32)cc1,Potency,[4],inactive
same,Potency,[5],inactive
same,Potency,[2],inactive
same,Potency,[3],inactive
Cn1c(-c2ccccc2)c(O)c(=O)c2ccccc21,"activity change, negative = inhibition",[6],-1.19% [at 11.4 µM] (inactive)
same,"activity change, negative = inhibition",[7],-14.6% [at 11.4 µM] (inactive)
same,"activity change, negative = inhibition",[8],4.63% [at 11.4 µM] (inactive)
same,"activity, negative = inhibition",[9],50% [at 11.4 µM] (inactive)
same,Potency,[4],inactive
same,Potency,[5],inactive
same,Potency,[2],inactive
same,Potency,[3],inactive
CC(C)OC(=O)[C@H](C)NC(=O)N1CCc2nc(COc3ccccc3)c3c(c2C1)CO[C@@H](C)C3,Potency,[4],1350 nM (active)
same,Potency,[5],2.62 µM (active)
same,Potency,[2],inactive
same,Potency,[3],inactive
CC(C)CON=C1C[C@@H](O)[C@@H](O)[C@@H]2[C@H]3C(=O)N(C[C@@H]4CCCO4)C(=O)[C@@H]3CC[C@H]12,Potency,[4],inactive
same,Potency,[5],inactive
same,Potency,[3],inactive
CCCCCCCc1cc2ccc(F)cc2c2c(C(=O)OC)c(C(=O)OC)c(C(=O)OC)n12,Potency,[4],inactive
same,Potency,[3],inactive
COC(=O)C1=C(C)[C@H](O)[C@@H](C)[C@](C)(c2cc(OC)c(C)c(OC)c2COc2ccccc2)O1,Potency,[4],inactive
same,Potency,[5],1.9 µM (active) and inactive
same,Potency,[2],inactive
same,Potency,[3],inactive
COC(=O)N[C@@H](c1cccc(F)c1)[C@@H](C)[N+](=O)[O-],Potency,[4],inactive
same,Potency,[5],inactive
same,Potency,[2],inactive
same,Potency,[3],inactive
COC(=O)C1=C(C)N(Cc2ccccc2)C(=NCCc2ccc(O)cc2)NC1c1ccc(Br)cc1 (stereo unspecified),Potency,[4],inactive
same,Potency,[5],inactive
same,Potency,[3],inactive
COc1ccc(O[C@H]2C=C[C@@H](c3ccccc3)O[C@H]2CON=C(C)CCN2CCCc3nc(C)c(C)cc32)cc1,Potency,[4],1510 nM (active)
same,Potency,[5],3.29 µM (active)
same,Potency,[3],inactive
C=CCN=C1NC(c2cccc(C(F)(F)F)c2)C(C(=O)OC)=C(C)N1Cc1ccccc1 (stereo unspecified),Potency,[4],inactive
same,Potency,[5],inactive
same,Potency,[3],inactive
COC(=O)C1=C(C)N(Cc2ccccc2)C(=NCC2CC2)NC1c1ccc(Br)cc1 (stereo unspecified),Potency,[4],inactive
same,Potency,[5],inactive
same,Potency,[3],inactive
CCc1cc2c(nc1CC)CCN(CCC(C)=NOC[C@H]1O[C@H](c3ccccc3)C=C[C@H]1Oc1ccc(OC)cc1)C2,Potency,[4],1690 nM (active)
same,Potency,[3],inactive
CC(CCC(=O)OC[C@H]1O[C@H](C#Cc2ccccc2)C=C[C@H]1Oc1ccc(C)cc1)=NOC[C@@H](O)[C@H]1O[C@@H]2OC(C)(C)O[C@H]2[C@@H]1O,Potency,[4],inactive
same,Potency,[5],inactive
same,Potency,[2],inactive
same,Potency,[3],inactive
CCOC(=O)OC[C@H]1O[C@H](c2ccc(C(C)=O)cc2)C=C[C@H]1Oc1ccc(-c2ccccc2)cc1,Potency,[4],1510 nM (active)
same,Potency,[3],inactive
C=CCOC(=O)NC(c1ccc(F)c(F)c1)C(C(=O)CCl)C(=O)OC (stereo unspecified),Potency,[4],inactive
same,Potency,[5],inactive
same,Potency,[3],inactive
C=C[C@@H](C)[C@](C)(O)c1ccccc1,Potency,[4],1510 nM (active)
same,Potency,[3],inactive
CCOC(=O)C1=C(CCl)NC(=O)N(C(C)=O)C1c1ccccc1 (stereo unspecified),Potency,[4],inactive
same,Potency,[5],inactive
same,Potency,[2],inactive
same,Potency,[3],inactive
COc1ccc(-c2nc3c(c4c2C[C@H](c2ccccc2)OC4)CN(C(=O)N[C@@H](C)C(=O)OC(C)C)CC3)c(C)c1,Potency,[4],1510 nM (active)
same,Potency,[3],inactive
COC(=O)C1=C(C)N(Cc2ccccc2)C(=NCC2CC2)NC1c1cccc(C(F)(F)F)c1 (stereo unspecified),Potency,[4],inactive
same,Potency,[3],inactive
